# FMDV inh – foot and mouth disease virus antiviral activity; FMDV antiviral cell-based qHTS; Potency, µM (series often up to 57.9 µM), without a hit: at the top dose activity change, negative = inhibition, actives largely listed as inhibitors; 410,000 tested, 1.2% active; AID 1159524; calls by dose curve; tested in HEK293T cells; further: read-out not given here; potency means the concentration at half of the fitted maximal effect; nearly all actives have a fitted effect of over 45% in size
# HCV inhibitor – inhibitors of hepatitis C virus infection; Huh7.5.1 HCVcc-Cre infection, luciferase reporter, 44 h; Potency, µM (titrated, usually from 41.8 µM), for the others: at the top dose activity change, negative = inhibition, most hits filed as inhibitors; 340,000 tested, 3.4% active; AID 651820; active means well fitted inhibition curve with a large enough effect; inconclusive means small, poorly fitted or top-dose-only effect, or another doubt; inactive means no such curve, though single readings can be large or run the other way; further: potency means the concentration at half of the fitted maximal effect
#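 Cells (1,000/well) were plated 4 h before compound, then infected with HCVcc-Cre virus (~0.5 moi). After 44 h further culture, infection was read as luciferase luminescence following a 15 min substrate incubation at room temperature.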
# LASV entry inh – Lassa virus entry inhibition. Lassa virus pseudotype entry inhibition, cell reporter. Potency, µM (series often up to 37.9 µM), for the others: top-dose activity change, negative = inhibition, most hits filed as inhibitors. 300,000 tested, 1.2% active; calls by dose curve; tested in HEK293 cells; further: potency means the concentration at half of the fitted maximal effect; nearly all actives have a fitted effect of over 50% in size
# MARV entry inh – inhibitors of Marburg virus binding or cell entry. AID 540276. 300,000 tested, 1.8% active. Marburg virus pseudotyped entry inhibition, cell reporter. Potency, µM (top dose mostly 37.8 µM), for inactives: at the top dose activity change, negative = inhibition, most hits filed as inhibitors; calls by dose curve; tested in HEK293 cells; further: potency means the concentration at half of the fitted maximal effect
# HCMV antiviral – inhibitors of human cytomegalovirus. AID 1259415. HFF cells, HCMV-luciferase reporter, 72 h; hits give low values. activity change, negative = inhibition, % at 57.5 µM. 410,000 tested, 4.5% active; in the data active means activity change below about -60%; inconclusive means no clear call, values can overlap the other calls; inactive means above about -39%
#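 Two compound doses tested in HFFs infected with HCMV-luciferase, MOI 1 PFU/cell, 72 h at 37C. Lysate luminescence read with OneGlo; data normalized against buffer-only and 10uM Salinomycin inhibitor controls.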
# * hit, by the source's call; ? = inconclusive; nt = no result shown; + = active, no number; ! = not confirmed by another sample; [ ] = another dose, or the depositor's remark. Shown are actives, neighbours in structure and some others; about 7.9% of the full set was active somewhere. On the % scale 0 is the no-effect control and ±100 the full control effect.
SMILES,FMDV inh,HCV inhibitor,LASV entry inh,MARV entry inh,HCMV antiviral
COc1c(C(O)CC(C)C)ccc2c1C(=O)OCc1cc(C)cc(O)c1O2 (configuration not stated),?,2.24µM*,nt,nt,-18.3
S=C(NCc1ccccc1)Nc1cccc(Cl)c1,61.7%,-1.7%,-0.8%,-34.8%,-83.8*
COc1ccc(N2CCN(C(=O)C3CCCN(S(=O)(=O)c4ccc5c(c4)CCCN5C(C)=O)C3)CC2)cc1 (configuration not stated),?,nt,?,nt,-71.3*
Cc1ccc(-c2cc3nccc(-c4cc([N+](=O)[O-])ccc4O)n3n2)cc1,-11.4%,nt,?,-4.6%[46.1 µM],-62.9*
CCCOc1ccc(C2c3c(-c4ccccc4O)n[nH]c3C(=O)N2CCc2ccccc2)cc1OCC (configuration not stated),-21.8%,nt,?,?,-90.2*
COc1ccc(N2CCN(Cc3nc(N)nc(Nc4ccc(C)c(Cl)c4)n3)CC2)cc1,?,10µM*,-18.3%,?,29.5
CC(CNC(=O)c1ccc(OC2CCN(Cc3ccccn3)CC2)cc1)c1ccccc1 (configuration not stated),nt,nt,nt,nt,-21.4
Cc1ccc2occ(/C=N/NC(=O)c3ccncc3)c(=O)c2c1,1.3%,5.3%,nt,nt,-30.7
O=C1[C@H]2[C@@H]3[C@@H](O)[C@H](O)CC(=NOCc4ccccc4)[C@@H]3CC[C@H]2C(=O)N1Cc1ccc2c(c1)OCO2,nt,nt,?,-17.5%[14.2 µM],nt
Cc1oc2ncn(C)c(=O)c2c1C(=O)Nc1ccc(F)cc1,-8.5%,nt,-27.1%[46.1 µM],3.6%[46.1 µM],-2.8
O=C(Nc1nc2ccccc2s1)c1ccc(N2CCCCC2)c([N+](=O)[O-])c1,-50.0%,?,?,?,-71.5*
COc1ccc2[nH]cc(CCNc3ncncc3-c3ccccc3OC)c2c1,-7.0%,nt,nt,nt,nt
CCOc1ccc(C(C(=O)NCC2CCCO2)N(C(=O)c2snc(C(N)=O)c2N)c2ccccc2F)cc1 (configuration not stated),25.6%,?,7.08µM*,?,11.5
Cc1cc(Nc2cccc([N+](=O)[O-])c2)c2ccccc2n1,?,-29.5%,9.6%,-1.4%[46.1 µM],-5.4
Cc1c(NC(=O)[C@@H](NC(=O)c2ccc(Cl)c([N+](=O)[O-])c2)C(C)C)c(=O)n(-c2ccccc2)n1C,-17.0%,-17.7%,6.2%,-5.3%,39.3
CCCCOCCCNC(=O)C[C@@H]1C[C@@]2(C(=O)OC)CCCCC=C2N(Cc2ccc(Cl)cc2Cl)C1=O,-9.8%,nt,nt,nt,7.3
CCn1nc(C)c(NC(=O)c2cnn3c(C(F)F)cc(-c4ccccc4)nc23)c1C,?,14.1µM*,?,?,?
CCOc1c2ccc(C(=O)NCCCCc3ccccc3)cc2nn1CC,-14.1%,3.55µM*,nt,nt,3.7
O=C1OC(c2cccc(Cl)c2)N=C2C1C=NN2c1ccccc1 (configuration not stated),nt,nt,nt,2.4%,nt
CN(C)CC1CCCCC1OC(=O)c1ccc(Cl)cc1Cl (configuration not stated),-13.4%,?,nt,nt,-61.0*
CCN(CC)CCn1c(=N)n(CC(O)COc2cccc(C)c2)c2ccccc21 (configuration not stated),?,6.31µM*,?,?,?
Cc1cc(O)cc2c1C(c1ccc(F)cc1)CC1(CC(C)(C)NC(=S)N1)O2 (configuration not stated),-22.0%,22.4µM*,?,-9.2%[46.1 µM],nt
CC1=CC(C)(C)n2c(O)c(N=NC(N)=S)c3cc(C)cc1c32,-24.0%,?,14.5%,14.4%,-67.8*
CC1(C)Cc2ccccc2C(/C(=N/O)C(N)=O)=N1,-25.6%,-5.5%,28.5%,3.4%,62.1
OCCN1CCN(Cc2ccc3c(c2)CN(Cc2cccc4ncccc24)CCO3)CC1,-15.2%,nt,nt,nt,nt
SMILES,FMDV inh,HCV inhibitor,LASV entry inh,MARV entry inh,HCMV antiviral
OCCNCC(O)CN1c2ccccc2Sc2ccccc21 (configuration not stated),?,-1.8%,-18.4%,?,-17.6
O=C(COC(=O)Cc1ccsc1)NNC(=O)c1ccccc1,8.8%,15.2%,nt,nt,8.4
COc1ccc(CCNc2c(C)c(C)nc3ncnn23)cc1,?,?,?,?,-89.1*
C=CCNC(=S)N/N=C/c1cn(C)c2ccccc12,-3.5%,35.5µM*,15.1%,?,-4.7
COc1ccc2ncn(-c3ccccc3)c2c1,10.0%,-31.0%,-5.8%,-18.6%,?
C/C(=N\NC(=O)c1ccccc1OCc1ccc(F)cc1)c1ccccn1,-22.0%,2.82µM*,nt,nt,-101.9*
COc1cccc(C(=O)N2CCN(C3CCN(Cc4ccccc4)CC3)CC2)c1OC,10.3%,15.2%,-1.2%,-12.5%,0.2
Cc1cccc(/C=C/C(=O)c2cc(Br)ccc(=O)c2O)c1,?,14.1µM*,?,?,-104.3*
CCOc1ccc(CNC(=O)c2ccc3c(c2)nc2n3CCCCC2)cc1,28.4%,nt,?,nt,27.4
O=C(c1ccc(COc2ccccc2Cl)o1)N1CCN(Cc2ccc3c(c2)OCO3)CC1,35.5µM*!,?,?,?,0.7
COc1ccccc1-c1cc(C(F)(F)F)nc(S(=O)(=O)CCCC(=O)N2CCCCC2C)n1 (configuration not stated),7.94µM*,?,?,?,13.8
CCOC(=O)C1=CCN(S(=O)(=O)c2ccccc2Cl)C1c1ccc(Cl)cc1 (configuration not stated),nt,nt,nt,nt,-28.4
COc1ccc(C(=O)NCC(c2ccc(N(C)C)cc2)N2CCc3ccccc32)cc1OC (configuration not stated),-17.5%,nt,-2.4%[46.1 µM],nt,?
Cc1ccc(C(=O)NCc2ccc3c(c2)OCO3)o1,19.9%,16.0%,22.5%[46.1 µM],0.8%[46.1 µM],20.3
CC(C)C(=O)N1CCC(c2nc(-c3ccc(S(=O)(=O)N4CCCC4)cc3)no2)CC1,3.3%,?,?,-25.2%,-72.9*
CCOC(=O)N1CCN(C(=O)COC(=O)c2cc(Cl)cc(Cl)c2)CC1,-7.2%,12.8%,3.1%,-10.7%,19.7
CC1Cc2ccccc2N1C(=O)CSc1nc2c(c(=O)n(C)c(=O)n2C)n1Cc1ccccc1 (configuration not stated),-12.4%,3.55µM*,?,?,-96.8*
Cn1c(/C=C/c2ccc([N+](=O)[O-])o2)nc2ccccc2c1=O,25.1µM*,2µM*,2.82µM*,?,nt
Cc1ccccc1CN1C(=O)c2ccccc2S(=O)(=O)c2ccc(C(=O)OCC3CCCO3)cc21 (configuration not stated),3.8%,nt,0.1%[46.1 µM],nt,-3.7
COC(=O)c1cc2oc3ccccc3c2n1Cc1c(F)cccc1Cl,-15.9%,nt,nt,-3.6%[46.1 µM],47.8
Cc1ccc(C(NC(=O)C(C)C)c2cc([N+](=O)[O-])c3cccnc3c2O)cc1 (configuration not stated),-10.0%,12.6µM*,-4.1%,?,-12.8
CCOC(=O)/C=C/[C@@H](CCCCOCc1ccccc1)NC(=O)C(F)(F)F,nt,nt,nt,nt,-7.4
Cc1oc(-c2ccccc2NC(=O)c2cccnc2)nc1CNC(=O)c1ccc(N(C)C)cc1,4.1%,nt,nt,nt,nt
CC12CCC(C/C1=N/OC(=O)c1cccc([N+](=O)[O-])c1)C2(C)C (configuration not stated),-20.3%,2.2%,nt,nt,-65.3*
CCOc1cc(/C=N/NC(=O)COc2ccc(Cl)cc2)ccc1OS(=O)(=O)c1ccccc1,-23.6%,5.01µM*,?,6.51µM*,32.6
